Measured values: PubChem BioAssay (NCATS)
Unmarked numbers belong to inactive results. Results filed as inconclusive are left out. Where a call stands in place of a potency, no number is given. Calls of active or inactive are those of the source. Calls come from the whole dose curve; as a rule, active = well fitted curve in the direction sought with a large enough effect; inconclusive = small, poorly fitted or top-dose-only effect, or another doubt; inactive = no such curve, though single readings can be large; an effect the other way counts as inactive or inconclusive.

Columns and labels:
[1] = biological target: Glutathione peroxidase 1 (Homo sapiens) (UniProt P07203); test: Primary qHTS Assay for Inhibitors of Recombinant Selenoprotein Glutathione Peroxidase 1 (GPX1) (AID 1845191); note: nearly all actives have a fitted effect of over 65% in size
Glutathione peroxidase 1 (Homo sapiens), sequence (P07203 whole entry, looked up): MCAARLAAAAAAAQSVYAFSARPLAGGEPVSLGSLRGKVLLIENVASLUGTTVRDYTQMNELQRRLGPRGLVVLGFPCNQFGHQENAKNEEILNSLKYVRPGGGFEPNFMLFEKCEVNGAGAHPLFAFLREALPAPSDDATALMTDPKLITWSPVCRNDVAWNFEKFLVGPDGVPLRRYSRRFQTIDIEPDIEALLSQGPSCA
How it was run: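 10 nM GPX1 + cpd, 30 min RT; start w/ 1 mM GSH, 0.5 mM cumene hydroperoxide, 0.5 mM NADPH, 100 nM GR, 0.01% BSA; buffer 50 mM Tris-HCl pH 7.5, 2 mM EDTA, 150 mM NaCl; Fl 340/450, 0 & 15 min.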

[2] = biological target: Phospholipid hydroperoxide glutathione peroxidase GPX4 (Homo sapiens) (UniProt P36969); test: Primary qHTS Assay for Inhibitors of Recombinant Selenoprotein Glutathione Peroxidase 4 (GPX4) (AID 1845192); note: nearly all actives have a fitted effect of over 65% in size; for activity change, negative = inhibition: series mostly up to about 50 µM
Phospholipid hydroperoxide glutathione peroxidase GPX4 (Homo sapiens), sequence (P36969 whole entry, looked up): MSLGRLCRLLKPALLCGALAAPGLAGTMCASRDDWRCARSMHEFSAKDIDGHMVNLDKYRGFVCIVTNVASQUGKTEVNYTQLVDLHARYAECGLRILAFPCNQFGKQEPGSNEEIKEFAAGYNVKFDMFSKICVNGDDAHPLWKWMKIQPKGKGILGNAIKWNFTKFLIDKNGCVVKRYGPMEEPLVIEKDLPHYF
How it was run: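 NADPH consumption, followed by fluorescence at 340/450 nm between 0 and 15 min, reports GPX4 activity via coupled glutathione reductase (100 nM). Enzyme 200 nM was pre-exposed to compound 30 min; 0.5 mM cumene hydroperoxide and 1 mM GSH served as substrates.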

[3] = biological target: Luciferin 4-monooxygenase (Photinus pyralis) (UniProt P08659); test: Primary firefly luciferase (FLuc) qHTS assay for identification of artifact compounds. (AID 1845220); note: nearly all actives have a fitted effect of over 60% in size; for activity change, negative = inhibition: series mostly up to about 54 µM
How it was run: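 FLuc 10 nM; luciferin 10 uM; ATP 10 uM; Tris-acetate pH 7.6, Mg-acetate 10 mM; 15 min RT preincubation; 5 min reaction; luminescence.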

[4] = Primary fluorescence-based thiol-reactive (MSTI) qHTS assay for identification of artifact compounds. (AID 1845221); note: nearly all actives have a fitted effect of over 65% in size; note: potency is the fitted concentration of half-maximal effect;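 for activity change, negative = thiol reactive: series mostly up to about 54 µM; thiol-reactive compounds lower the probe fluorescence signal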
How it was run: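 qHTS titration of compound; 4 uM MSTI, PBS pH 7.4, 2% DMSO; 1 h RT, dark; fluorescence 525/598 nm; normalized to Acetyl-MSTI and MSTI; 4-parameter Hill fit.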

[5] = tested on: Nanoluciferase (engineered Oplophorus gracilirostris luciferase); test: Primary Nanoluciferase (NLuc) qHTS assay for identification of artifact compounds. (AID 1845222); note: potency is the fitted concentration of half-maximal effect;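 for activity, negative = inhibition: NLuc secreted into diluted conditioned medium of S16 cells; series mostly up to about 54 µM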
How it was run: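 NLuc from S16 cell medium (1:55) plus test compounds, 15 min, room temperature. Luminescence after Nano-Glo (1:100) addition, 5 min.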

[6] = Primary redox qHTS assay for identification of artifact compounds. (AID 1845223)
How it was run: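 Amplex Red (25 uM) and HRP (250 mU/mL) in HBSS, with compounds for 15 min, then 250 uM DTT for 30 min, room temperature, dark. Fluorescence 525/598 nm read; normalized to DMSO and 10 uM DA3003; Hill fit.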

Row | Compound | Potency [1] | Potency [2] | Potency [3] | Potency [4] | Potency [5] | Potency [6] | activity change, negative = inhibition [3] | activity change, negative = thiol reactive [4] | activity, negative = inhibition [5] | redox activity (% of DA3003) [6] | outcome [3]
1 | C[C@]12CCC[C@](C)(C(=O)O)C1CCC13CC(CO)C(CCC12)C3 (some centres undefined) | inactive | inactive | inactive | inactive | inactive | inactive |  |  |  |  | 
2 | Cc1ccc(C)c(S(=O)(=O)n2cnc3ccccc32)c1 | inactive | inactive | inactive | inactive | inactive | inactive |  |  |  |  | 
3 | CC1CCC23COC(=O)C2=CC(O)CC3C1(C)CCc1ccoc1 (centres undefined) | inactive | inactive | inactive | inactive | inactive | inactive |  |  |  |  | 
4 | COc1ccc(C2C(C(=O)O)C(C(=O)O)C2c2ccc(OC)cc2O[C@@H]2O[C@H](CO)[C@@H](O)[C@H](O)[C@H]2O)c(O[C@@H]2O[C@H](CO)[C@@H](O)[C@H](O)[C@H]2O)c1 (some centres undefined) | inactive | inactive | inactive | 2.81 µM (active) | inactive | inactive |  |  |  |  | 
5 | NC(=O)c1ccc(F)c2c1C[C@@H](N(C1CCC1)C1CCC1)CO2 | inactive | inactive | inactive | inactive | inactive | inactive |  |  |  |  | 
6 | COc1cc(/C=C/C(=O)O[C@H]2[C@H](O)[C@@H](CO)O[C@@]2(CO)O[C@H]2O[C@H](CO)[C@@H](O)[C@H](O)[C@H]2O)cc(OC)c1O | inactive | inactive | inactive | inactive | inactive | inactive |  |  |  |  | 
7 | O=C(/C=C/c1ccc(O)cc1)O[C@H]1[C@H](OC2CCCCC2O)O[C@H](CO)[C@@H](O)[C@@H]1O (some centres undefined) | inactive | inactive | inactive | 4.12 µM (active) | inactive | inactive |  |  |  |  | 
8 | C[C@@H]1O[C@@H](O[C@H]2[C@H](O[C@H]3[C@H](O[C@H]4CC[C@@]5(C)C(CC[C@]6(C)C5CC=C5[C@@H]7CC(C)(C)C[C@@H](O)[C@]7(C)CC[C@]56C)[C@@]4(C)CO)O[C@H](C(=O)O)[C@@H](O)[C@@H]3O)O[C@H](CO)[C@H](O)[C@@H]2O)[C@H](O)[C@H](O)[C@H]1O (some centres undefined) | inactive | inactive |  |  |  |  | 0.671% [at 11.6 µM] | 67.3% [at 11.5 µM] | 4.57% [at 11.6 µM] | 10.7% [at 11.5 µM] | 
9 | C=C1CC/C=C(/C(=O)O)CCC2C1CC2(C)C (centres undefined) | inactive | inactive | inactive | inactive | inactive | inactive |  |  |  |  | 
10 | CC(C)(OC1OC(CO)C(O)C(O)C1O)C1CCC(O)(CO)C2CC(=O)C(C)(O)C2C1 (centres undefined) | inactive | inactive | inactive | inactive | inactive | inactive |  |  |  |  | 
11 | C=C1C(=O)O[C@@H]2/C=C(\C)CC/C=C(\C(=O)O[C@@H]3O[C@H](CO)[C@@H](O)[C@H](O)[C@H]3O)CC[C@@H]12 | inactive | inactive | inactive | 4.12 µM (active) | inactive | inactive |  |  |  |  | 
12 | CC1(C(=O)O)CCCC2(C)C3CCC4CC3(CCC12)CC4C(=O)O (centres undefined) | inactive | inactive | inactive | inactive | inactive | inactive |  |  |  |  | 
13 | CC1(C)CC2C3=CCC4[C@@]5(C)CC[C@H](OC6OCC(O)C(OC7OC(CO)C(O)C(O)C7O)C6O)C(C)(C)C5CC[C@@]4(C)[C@]3(C)C[C@H](O)[C@@]2(CO)[C@H](OC(=O)c2ccccc2)C1 (some centres undefined) | inactive | inactive |  |  |  |  | -8.37% [at 11.6 µM] | 159% [at 11.5 µM] | -2.24% [at 11.6 µM] | -2.38% [at 11.5 µM] | 
14 | O=S(=O)(O)c1ccc(Nc2ncnc3c2ncn3[C@@H]2O[C@H](CO)[C@@H](O)[C@H]2O)cc1 | inactive | inactive | inactive | inactive | inactive | inactive |  |  |  |  | 
15 | COc1cc(Nc2nc3c(s2)CCCC3c2ccccc2)ccc1-n1cnc(C)c1 (centres undefined) | inactive | inactive |  |  |  |  |  | -6.96% [at 11.5 µM] | 4.88% [at 11.6 µM] | -0.384% [at 11.5 µM] | inactive [at 11.6 µM]
16 | C=C1C(=O)O[C@@H]2C[C@]3(C)[C@@H](CCC(C)=O)[C@@H]3C[C@H]12 | inactive | inactive | inactive | inactive | inactive | inactive |  |  |  |  | 
17 | COc1ccc(S(=O)(=O)Nc2nc(-c3cccc([N+](=O)[O-])c3)cs2)cc1OC | inactive | inactive | inactive | 1.19 µM (active) | 9.53 µM (active) | inactive |  |  |  |  | 
18 | CC(C)=C1CC2[C@](C)(CC[C@@H](OC(=O)C3(C)OC3C)[C@@]2(C)O)CC1=O (some centres undefined) | inactive | inactive | inactive | inactive | inactive | inactive |  |  |  |  | 
19 | C[C@@H]1[C@H]2[C@H](O[C@@H]3O[C@H](CO)[C@@H](O)[C@H](O)[C@H]3O)OC=C(C(=O)O)[C@H]2C[C@@H]1OC(=O)/C=C/c1ccc(O)cc1 | inactive | inactive | inactive | 10.3 µM (active) | inactive | inactive |  |  |  |  | 
